# Test results taken from PubChem BioAssay AID2732 (Emory University Molecular Libraries Screening Center, 2010).
# About 8,200 (3.7%) of roughly 220,000 compounds were called active. What follows is part of a selection rich in actives, with near analogues and random picks from the rest. Values without a mark were called inactive.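 Rule for the calls: active = compounds that reduced the stress-induced luciferase reporter signal by more than about 70% of percent inhibition (limit read from the data); inactive = the rest.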
# Assay: inhibitors of CHOP promoter induction, primary screen, cell-based, unfolded protein response, luciferase reporter (AID 2732);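 note: 0% = tunicamycin plus vehicle and 100% = wells without tunicamycin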
# Conditions: CHO-K1 CHOP-promoter luciferase, tunicamycin-induced, 15-18 h; at 10 µM; stronger effect = higher value
row,Compound,inhibition
1,CN1CCN(c2cc3c(cc2F)c(=O)c(C(=O)O)cn3CCF)CC1,2.99%
2,CCOC(=O)C1=C(CN2CCc3ccccc32)NC(=O)NC1c1ccc(Cl)cc1 (stereo unspecified),85.1% (active)
3,O=C(COc1ccc(Cl)cc1)N1CCN(S(=O)(=O)c2ccc(Cl)cc2)CC1,42.3%
4,Cc1cc(C(=O)Nc2c(C)n(C)n(-c3ccccc3)c2=O)cs1,23.5%
5,CN(C(=O)CCn1c(=S)oc2ccccc21)C1CCCCC1,4.79%
6,COc1ccc(C(=O)NCC(=O)N/N=C/c2ccc([N+](=O)[O-])o2)cc1OC,-82.2%
7,CC1=NN(C(=O)c2ccc(Br)cc2)C(O)(c2ccccc2)C1 (stereo unspecified),16.6%
8,Cc1cccc(-[n+]2c(-c3cccc(Br)c3)[nH]c3nc4ccccc4nc32)c1,18.3%
9,CCn1c(=O)c2cc(C(=O)Nc3cccc(C(C)=O)c3)sc2c2ccccc21,-10.2%
10,CSCCC(NS(=O)(=O)c1ccc2c(c1)oc(=O)n2C)C(=O)NCc1ccccc1 (stereo unspecified),18.5%
11,CCOc1ccc(C2c3[nH]c4ccccc4c3CCN2Cc2cccn2-c2ncccn2)cc1 (stereo unspecified),-20%
12,C=CCNC(=S)N/N=C/c1ccc(C)s1,-20%
13,O=C(C(Cl)Cl)N1CCN(c2ccccn2)CC1,23.1%
14,c1ccc(-n2ncc3c(N4CCCC4)ncnc32)cc1,-22.2%
15,CCC(C)(C)c1ccc(OCC(=O)N(C)C)c(C(C)(C)CC)c1,85.7% (active)
16,CSc1nc2sc3c(c2c(=O)[nH]1)CCc1ccccc1-3,106% (active)
17,O=C(CSc1nc2ccccc2o1)N/N=C/c1ccccc1C(=O)O,-2.6%
18,Cc1ccc(C)c2c1cc(C)c1nnc(SCC(=O)Nc3cccc(C(=O)O)c3)n12,-9.73%
19,CCOc1ccc2nc(/N=C/c3nc(-c4ccccc4)oc3O)sc2c1,73.9% (active)
20,CCOC(=O)c1cn(CC)c2cc(F)c(F)cc2c1=O,-15.5%
21,CC(CNS(=O)(=O)c1ccc(Br)cc1)CN(C)C (stereo unspecified),1.82%
22,CC1CC2C3CCC4=CC(=O)C=C[C@]4(C)[C@@]3(F)[C@@H](O)C[C@]2(C)[C@@]1(O)C(=O)CO (stereo partly specified),4.18%
23,CCOC(=O)c1ccc2c(c1)nc(SCC(=O)NC(C)C)n2CC,76% (active)
24,Cc1ccc(-c2nnc(-c3ccc(NC(=O)c4cccs4)cc3)o2)cc1,89% (active)

row,Compound,inhibition
1,O=C(Nc1ccccc1)Nc1nnc(COc2ccccc2F)s1,9.53%
2,O=C(Oc1ccccc1)c1ccc2nccnc2c1,-6.68%
3,O=C(COC(=O)/C=C/c1ccc2c(c1)OCO2)NC1CCS(=O)(=O)C1 (stereo unspecified),17.7%
4,Cn1nccc1NS(=O)(=O)c1ccc(F)cc1,-5.82%
5,O=C(NCC1CCCO1)c1cc(-c2ccccc2)nc2ccccc12 (stereo unspecified),1.14%
6,CCCCn1c(=S)[nH]c2ccccc2c1=O,-18.6%
7,Cc1ccc2[nH]c(=O)c(-c3nc4c(C)cccn4c3NCc3ccco3)cc2c1,95.7% (active)
8,COc1ccc(-c2nc(-c3ccccc3)no2)c(OC)c1,81.4% (active)
9,S=c1[nH]nc(-c2cccnc2)n1/N=C/C(Cl)=C\c1ccccc1,-39.3%
10,O=C(C[n+]1cc(-c2ccc(Cl)c(Cl)c2)n2c1CCC2)c1cccs1,-8.35%
11,COC(=O)c1c(C)oc(C)c1S(=O)(=O)NCc1ccc(Cl)cc1,30.1%
12,CSc1ccc(NC(=O)/C=C/C(=O)O)cc1,6.47%
13,CC(N=Cc1nc(-c2ccccc2)oc1O)c1ccccc1 (stereo unspecified),28.4%
14,CCN1CCN(c2nc(Nc3cccc(F)c3)nc(N)c2[N+](=O)[O-])CC1,3.99%
15,O=C(Nc1ccc2c(c1)CCC2)c1cccc(S(=O)(=O)N2CCN(c3ccc(F)cc3)CC2)c1,78.2% (active)
16,Cc1cccc(NC(=O)c2sc(-c3ccccc3)nc2-c2ccc([N+](=O)[O-])cc2)c1,31.6%
17,O=C(Nc1cc(C(F)(F)F)ccc1Cl)C(=O)N1CCCCC1,23.6%
18,COc1ccc(C(CCNCc2ccccc2F)c2ccc(F)cc2)cc1 (stereo unspecified),79.4% (active)
19,C/C(=N\OC(=O)c1ccccc1)c1c(C)nc2cc(C)ccn12,15.7%
20,CO/N=C/c1ccc(N2CCN(C(=O)c3cccc(Cl)c3)CC2)c([N+](=O)[O-])c1,71.8% (active)
21,COC(=O)c1ccc(C2C(Oc3ccccc3C)C(=O)N2CCc2ccc(OC)c(OC)c2)cc1 (stereo unspecified),18.6%
22,COc1cccc(-c2nnc(NC(=O)c3ccc(S(=O)(=O)N(CC(C)C)CC(C)C)cc3)o2)c1,108% (active)
23,Cc1ccc(COc2ccc(C(=O)NN)cc2)cc1,0.74%
24,CCCCOc1ccc(CON(C(C)=O)C(C)=O)cc1Cl,10.1%

row,Compound,inhibition
1,COC(=O)c1cc(C(=O)OCC(=O)Nc2cc(C)on2)cc([N+](=O)[O-])c1,4.62%
2,Oc1ccc(N=Cc2sc3ccccc3c2Cl)cc1,81.8% (active)
3,C=CCNc1scc(-c2ccccc2)[n+]1CC=C,-28.4%
4,CCCC(=O)Nc1ccc(Cl)c(NC(=O)c2ccc(Br)o2)c1,40.2%
5,Cc1ncn2cc(-c3ccc(Cl)cc3Cl)[nH]c(=O)c12,13.6%
6,O=S(=O)(c1ccc(Cl)cc1)N1CCCN(c2ccc(C(F)(F)F)cn2)CC1,21.2%
7,O=C(O)c1ccc(NC(=O)c2cccs2)cc1,28.8%
8,Cc1ccc(NC(=O)Nc2ccc3oc(C)nc3c2)cc1,-9.69%
9,COc1ccc(NS(=O)(=O)c2ccc(Oc3c(C#N)cccc3C#N)cc2)cc1,54.8%
10,Cc1ccc(Cl)c(OCC(=O)NN2CCN(C)CC2)c1,5.66%
11,CS(=O)(=O)N(CC(=O)Nc1ccc(Cl)c(Cl)c1)C1CCCCC1,99.8% (active)
12,Cc1noc(C)c1-c1nc(CSc2ccc(Cl)cc2)no1,20.1%
13,CC/C(=N\NC(=S)NC(C)C)c1ccc(OC(F)F)cc1,11.9%
14,CCC(=O)Nc1ccc2nc(C)n(Cc3ccccc3Cl)c(=O)c2c1,-4.28%
15,CCc1c(C)sc(NC(=O)c2ccc(Br)o2)c1C(=O)OC,88.9% (active)
16,Cc1nc(C(=O)N2CCCC(C(=O)c3ccc(Cl)cc3)C2)cs1 (stereo unspecified),-9.72%
17,Cn1c(=O)c2c(nc(NCc3ccccc3)n2CC(N)=O)n(C)c1=O,9.77%
18,COc1ccccc1C1CCN(C(=S)Nc2ccc(Br)cc2)CC1,26.5%
19,COc1cc(SC)ccc1C(=O)Nc1nc(C)cs1,95.2% (active)
20,O=C(CC(c1ccccc1)c1cc(Cl)ccc1O)NCCN1CCOCC1 (stereo unspecified),-2.25%
21,CN(C)/C=C(/C(=O)c1ccc(Cl)c(Cl)c1)c1nnnn1-c1ccccc1,-4.76%
22,CN(C)CCOc1ccc(Cl)cc1C(C)(C)C,-2.87%
23,COc1ccc(CCN(C)CCN2C(=O)c3ccccc3C2=O)cc1OC,-9.23%
24,CCOC(=O)c1c(C)[nH]c(=S)c(C#N)c1-c1ccccc1,-25.2%

row,Compound,inhibition
1,Cc1c(-c2ccccc2)n[nH]c1C(=O)N=Nc1c(O)[nH]c2ccccc12,106% (active)
2,O=C(O)CC1=C(Nc2ccccc2)C(=O)N(c2ccccc2)C1c1ccc(Cl)cc1 (stereo unspecified),8.1%
3,O=C(Cn1cnc2cc([N+](=O)[O-])ccc2c1=O)NC(=O)NCc1ccccc1,-6.05%
4,Cc1noc(C)c1COc1ccc2ccc(=O)oc2c1,2.13%
5,CCc1cccc(CC)c1NC(=S)Nc1ccc2cn[nH]c2c1,22.1%
6,O=C(Nc1cccc2c1N(C(=O)c1ccco1)CCC2)c1ccco1,-8%
7,COc1ccc2[nH]c(C(=O)Nc3ccccc3Cl)cc2c1,2.73%
8,COC(=O)c1ccc(NC(=O)Nc2ccc(C)cc2)cc1,26.6%
9,COC(=O)c1sc(SC)c(S(=O)(=O)C(C)C)c1N/N=C(\C#N)S(=O)(=O)c1ccccn1,5.06%
10,COC(=O)NC1(C(F)(F)F)NC(=O)N(C2CCCCC2)C1=O (stereo unspecified),2.29%
11,Cc1coc2cc3oc(=O)c(CCC(=O)O)c(C)c3cc12,-3.28%
12,CSc1nnc(-c2ccc(C(F)(F)F)cn2)o1,-2.28%
13,Cc1ccc(S(=O)(=O)N2CCN(C(=O)COC(=O)c3c(C)noc3C)CC2)c(C)c1,8.26%
14,O=[N+]([O-])c1cccc(C2=NCCS2)c1,5.31%
15,COc1ccc(-c2cc(C(F)(F)F)nc(SCC(=O)Nc3ccc4c(c3)OCO4)n2)cc1OC,22.4%
16,CCc1nnc(NC(=O)c2cccc(S(=O)(=O)N(C)c3ccc(OC)cc3)c2)s1,28.5%
17,Cc1cc(NC(=O)CSc2nc(C(C)C)nc3sc4c(c23)CCC(C)C4)no1 (stereo unspecified),78.5% (active)
18,Brc1ccc2c(c1)[C@H]1OCC[C@H]1[C@@H](c1cccs1)N2,39.4%
19,Nc1nc(O)c(CC(=O)O)s1,9.65%
20,COC(=O)CNS(=O)(=O)c1ccc(OC)cc1,3.65%
21,COc1ccc(OC)c(/C=N/NC(=O)CSc2nnc(C)n2-c2ccccc2)c1,-5.53%
22,CCOc1ccccc1N1CN(Cc2ccccc2)CNC1=S,3.01%
23,CCOc1ccc(NC(=O)CN2CCN(CC(=O)Nc3ccc(OC)cc3)CC2)cc1,34.6%
24,CCO[C@@H]1OC(C(=O)NC2CC2)=C[C@H](C)[C@H]1CCCO,0.64%
